The list is not random: actives were taken first. Their share in the collection is about 3.5%.
NS1 function inh: qHTS Assay for Inhibitors of Influenza NS1 Protein Function; AID 2326, 2010; Potency, µM (highest dose often 46.1 µM), for inactives: at the top dose activity, positive = more growth; 270,000 tested, 0.4% active; calls by dose curve; note: actives are rising curves; nearly all actives have a fitted effect of over 50% in size
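Read-out: OD600 growth recovery of NS1-expressing budding yeast. Cells grown overnight at 30C in -URA glucose medium, washed, resuspended and diluted 1:100 in 2% galactose assay medium, pH 6.0. Same strain lacking NS1 served as positive control.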
RE007 growth inh: qHTS Assay for Inhibitors of the HIV-1 protein Vpr. S. pombe RE007 Vpr strain, BacTiter-Glo ATP luminescence, 24 h. Potency, µM (top dose mostly 92.2 µM), inactives show at the highest dose activity change, negative = less growth, usual class: inhibitors. 360,000 tested, 0.21% active; active = well fitted falling curve with a large enough effect; inconclusive = small, poorly fitted or top-dose-only effect; inactive = no such curve, though single readings can be large or run the other way; note: % is set by controls: 0 for no effect and ±100 for the full control effect; nearly all actives have a fitted effect of over 50% in size
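Fission yeast RE007 carrying one integrated HIV-1 vpr copy, seeded at OD 0.01 in PMG+AL medium with 23 nL pinned compound. Grown 24 h at 30 degrees; viability read by BacTiter-Glo luminescence after 5 min.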
Sm TGR block: qHTS Assay for the Inhibitors of Schistosoma Mansoni Peroxiredoxins; Schistosoma mansoni thioredoxin glutathione reductase (TGR), Q962Y6; 360,000 tested, 3% active; purified TGR, DTNB reduction, TNB absorbance 405 nm; Potency, µM (titrated, usually from 114 µM), for inactives: at the top dose activity change, negative = inhibition, hits mostly inhibitors; note: % is set by controls: 0 for no effect and ±100 for the full control effect; nearly all actives have a fitted effect of over 60% in size
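TGR 20 nM + NADPH 100 uM (dispensed conc.), cpd preinc 15 min RT; start with NADPH (500 uM addition) then DTNB (15 mM addition). Kinetic TNB absorbance, 405 nm filter. Four-parameter Hill fit across titration.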
LmPK inh: qHTS Assay for Inhibitors of Leishmania Mexicana Pyruvate Kinase (LmPK); Q27686; purified LmPK, Kinase-Glo ATP luminescence, 1 h; Potency, µM (top dose mostly 57.5 µM), inactives show at the top dose activity change, negative = inhibition, most hits filed as inhibitors; 290,000 tested, 0.37% active; AID 1721, 2009; note: % is set by controls: 0 for no effect and ±100 for the full control effect
Target sequence (Q27686 whole entry, looked up): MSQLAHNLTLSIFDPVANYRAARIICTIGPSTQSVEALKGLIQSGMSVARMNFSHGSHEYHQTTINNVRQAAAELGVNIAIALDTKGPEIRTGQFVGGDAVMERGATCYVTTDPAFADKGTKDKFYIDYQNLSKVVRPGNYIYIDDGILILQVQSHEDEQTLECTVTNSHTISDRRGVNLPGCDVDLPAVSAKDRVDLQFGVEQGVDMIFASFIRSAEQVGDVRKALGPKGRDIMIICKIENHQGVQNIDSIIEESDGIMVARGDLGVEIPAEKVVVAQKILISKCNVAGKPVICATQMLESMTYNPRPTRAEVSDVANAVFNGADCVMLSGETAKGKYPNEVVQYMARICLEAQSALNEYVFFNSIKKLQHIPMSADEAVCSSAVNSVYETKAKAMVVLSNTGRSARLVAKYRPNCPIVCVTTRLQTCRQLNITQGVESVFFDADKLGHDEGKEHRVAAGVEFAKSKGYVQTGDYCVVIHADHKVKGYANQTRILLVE
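0.1 nM LmPK, 0.5 mM PEP, 0.1 mM ADP; 50 mM imidazole pH 7.2, 7 mM MgCl2, 50 mM KCl; 1 h RT. Kinase-Glo luminescence readout, normalized to no-enzyme (full inhibition) and uninhibited wells.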
Giardia FBPA inh: qHTS Assay for Inhibitors of Fructose-1,6-bisphosphate Aldolase from Giardia Lamblia. A8B2U2. purified Giardia FBPA. Potency, µM (highest dose often 59.6 µM), inactives show at the highest dose activity, negative = inhibition, usual class: inhibitors. 290,000 tested, 0.71% active. AID 2451, 2010; note: % is set by controls: 0 for no effect and ±100 for the full control effect; nearly all actives have a fitted effect of over 55% in size
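40 nM FBPA preincubated 10 min at RT with compound (up to 57.5 uM final), then substrate plus GAPDH/TPI/NAD/arsenate coupling and diaphorase/resazurin added. Fluorescence read after 20 min at RT, 525/598 nm.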
Tb PYK inh: qHTS of Trypanosoma Brucei Inhibitors; pyruvate kinase (Trypanosoma brucei), Q57TT1; AID 624173, 2012; 410,000 tested, 0.12% active; Potency, µM (highest dose often 76.8 µM), for the others: top-dose activity, negative = inhibition, hits mostly inhibitors; TbPYK enzyme, Kinase-Glo Plus ATP luminescence, 45 min; note: % is set by controls: 0 for no effect and ±100 for the full control effect; nearly all actives have a fitted effect of over 50% in size
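Enzyme and substrate buffer are dispensed first and compound is pin-transferred. ADP at 130 uM final then starts the reaction, which runs 45 min at room temperature. Detection reagent is added for 10 min before luminescence is imaged.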
* = called active by the depositor; u = inconclusive; x = no result given. Unless noted, calls come from the whole dose curve; as a rule, active = well fitted curve in the direction sought with a large enough effect; inconclusive = small, poorly fitted or top-dose-only effect, or another doubt; inactive = no such curve, though single readings can be large; an effect the other way counts as inactive or inconclusive. Potency is the fitted concentration of half-maximal effect.

SMILES	NS1 function inh	RE007 growth inh	Sm TGR block	LmPK inh	Giardia FBPA inh	Tb PYK inh
C=C1CCN(C(Cc2ccccc2)C(=O)NCc2ccccc2)S(=O)(=O)c2ccccc21 (stereo not drawn)	x	x	x	x	-1%	x
COc1cc(/C=C(/C(=O)c2cccs2)c2nc3ccccc3[nH]2)cc(OC)c1O	5%	-2%	35µM*	-12%	u	0%
CS/C(Nc1cc(Cl)ccc1Cl)=C(/C#N)C(=O)c1ccco1	-4%	-16%	-23%	22µM*	-10%	32µM*
Cc1ccc(S(=O)(=O)Cc2ccc(C(=O)N3CCC4(CC3)OCCO4)o2)cc1	10%	0%	22µM*	4%	1%	4%
CCCCCCN(C(=O)CCCCCN1C(=O)NC(c2ccc(C(C)(C)C)cc2)C(C(=O)OCc2ccccc2)=C1C)C(C(=O)NCCCC)c1ccc(OCC(=O)OC)c(C(=O)OC)c1 (stereo not drawn)	8.9µM*	x	1%	2%	2%	x
Cc1cc(C)cc(NS(=O)(=O)c2ccc(NC(=S)NC(=O)c3ccc(Br)o3)cc2)c1	12%	17%	-18%	1%	-24%	-7%
O=C(O)[C@@H]1[C@@H]2O[C@H]([C@@H](Br)[C@H]2Br)[C@H]1C(=O)O	3%	x	x	x	x	x
Cc1c(Cl)cn2c(=O)cc(CN3CCN(c4ccc(F)cc4)CC3)nc2c1Cl	3%	x	50µM*	11%	-19%	x
Cc1ccc(-n2nc(C(=O)N3CCCCC3)c(=O)n(C)c2=O)cc1	x	x	10%	x	x	4%
Nc1c(C(=O)c2ccccc2)sc2nsc(SCCN3CCCC3)c12	-1%	-5%	40µM*	-5%	1%	-2%
O=C(Cc1cc(=O)[nH][nH]1)N/N=C/c1ccccc1Cl	u	-13%	-2%	0%	5%	5%
COCc1ccc(CN2CCc3c([nH]c4ccccc34)C2CC(C)C)o1 (stereo not drawn)	28%	-18%	35µM*	10%	-28%	-11%
CCOC(=O)N1CCN(Cc2nc3cc(NC(=O)c4ccc(F)cc4)ccc3n2C(C)C)CC1	x	x	-3%	x	x	-1%
Cc1ccc(CCNC(=O)c2c(C)oc3nc(C)nc(N4CCOCC4)c23)cc1	x	x	7%	x	x	-1%
CCOC(=O)[C@H]1[C@H]2COc3ccc(Br)cc3[C@@H]2N2C(=O)CN(Cc3ccc(Cl)cc3)C(=O)[C@@]12C	x	4%	x	x	x	-11%
Cn1nnc2cc(C(=O)NCc3ccco3)ccc21	-3%	12%	40µM*	0%	-2%	-5%
Cc1ccc(-n2c(-c3ccncc3)n[nH]c2=S)c(C)c1	0%	1%	23%	-11%	-28%	7.1µM*
O=C(Nc1ccc(C(=O)OCc2cc(=O)n3c4c(sc3n2)CCCC4)cc1)c1cccc(F)c1	x	x	10%	x	x	-5%
O=C(Nc1cccc(C(=O)N2CCN(c3ccc(Cl)cc3)CC2)c1)c1nsc2ccccc12	x	x	1%	x	x	3%
Cc1cc(C(=O)NCCC2=CCCCC2)c(C)o1	-33%	4%	22µM*	-2%	-12%	-8%
C=C(CCC(=O)c1ccccc1)C(=O)c1ccccc1	-45%	32µM*	45µM*	-1%	5%	-11%
Cc1cccc(Nc2c3c(nc4nncn24)CCC3)c1C	x	x	40µM*	x	x	3%
COc1ccc(OC)c(NC(=O)CCCOc2cc(=O)n(C)c3ccccc23)c1	x	x	-15%	x	x	10%
COC(=O)Cn1c(CCC(=O)O)ccc1-c1ccccc1	5%	2%	u	6%	2%	0%
CCn1c(-c2ccccc2)c(C(=O)CCl)c2ccccc21	8%	-8%	18µM*	0%	8%	0%
SMILES	NS1 function inh	RE007 growth inh	Sm TGR block	LmPK inh	Giardia FBPA inh	Tb PYK inh
CC1=C(C(=O)OCCCBr)C(c2ccc3c(c2)OCO3)NC(=O)N1 (stereo not drawn)	22%	-3%	25µM*	3%	-10%	-14%
O=c1[nH]c(=O)n(Cc2ccco2)c(O)c1/C=N/N1CCCCCC1	u	-1%	-5%	1%	-3%	1%
COC(=O)Cc1ccc(NC(=S)NC2CC2)cc1	1%	-13%	45µM*	-2%	1%	-7%
COC(=O)C1CC1[C@H](NC(=O)c1cccnc1)c1ccccc1 (stereo partly drawn)	x	x	x	x	6%	x
CC(C)NC(=O)COC(=O)/C=C/c1ccco1	23%	-11%	50µM*	-1%	4%	1%
C=C(C)c1cccc(C(C)(C)NC(=O)N2CCN(CC)CC2)c1	-11%	12%	1%	-3%	0%	0%
O=C1C=CC(=O)N1c1ccc2ccccc2c1	x	2.2µM*	x	x	x	u
Cc1ccc(S(=O)(=O)c2nc(-c3ccco3)oc2NCC2CCCO2)cc1 (stereo not drawn)	8%	19%	8.9µM*	0%	-29%	-19%
COc1ccc(NC(=O)NNS(=O)(=O)c2ccc(Br)cc2)cc1	2%	6%	9%	0%	7%	-2%
Cc1ccc(NC(=S)Nc2ccc3cn[nH]c3c2)cc1	6%	-21%	-14%	2%	-27%	-22%
O=S(=O)(NCC(c1ccco1)S(=O)(=O)c1cccs1)c1ccc(Cl)cc1 (stereo not drawn)	x	x	0.1µM*	x	x	-1%
CCOc1ccc(CNS(=O)(=O)c2ccc(-c3cc(C(F)(F)F)on3)s2)cc1	x	x	4%	x	x	-6%
O=CN1CCc2c([nH]c3ccccc23)C1c1cccc2cccnc12 (stereo not drawn)	x	x	x	x	-2%	x
CCc1ccc(C(C)NC(=S)NC2CCCCC2)cc1 (stereo not drawn)	-75%	-1%	-5%	3%	2%	0%
CN(C=C1C(=O)CC(C)(C)CC1=O)CCN1CCNCC1	4%	21%	22µM*	4%	-2%	-18%
Cc1cc(C)cc(NC(=O)Nc2ccc3nc(N4CCN(C)CC4)cc(C)c3c2)c1	x	x	8%	x	x	0%

Bioassay records deposited in PubChem by National Center for Advancing Translational Sciences (NCATS).
